Experimental data taken from PubChem BioAssay AID488890 (Southern Research Specialized Biocontainment Screening …, 2010).
Out of some 320,000 compounds screened, about 1,300 (0.41%) were called active. Inconclusive results (about 3%) are left out. No rule for the calls is given here. A selection follows. Entries with a potency or affinity are not part of this list.

assay: growth inhibition of non-replicating M. tuberculosis (AID 488890); conditions: Mycobacterium tuberculosis non-replicating, at 25 µM, stronger effect = higher value;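 also: plate controls were DMSO cells for no effect and high antibiotic wells for full effect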

| SMILES | inhibition |
| --- | --- |
| COc1ccc(CNC(=O)[C@H](C)NC(=O)[C@@H]2Cc3ccccc3CN2)cc1 | 1.37% |
| CC(OC(=O)CCCSc1nc2ccccc2s1)C(=O)NC(N)=O (configuration not stated) | 68.6% |
| CCNC(=O)NC(=O)C(C)OC(=O)CCCc1nc2ccccc2s1 (configuration not stated) | 65.1% |
| Cc1c(Cl)cccc1NC(=O)CSc1nncn1-c1cccnc1 | 2.49% |
| O=c1nc(-c2ccccc2)c2ccccc2[nH]1 | -10.3% |
| O=c1cc(-c2ccccc2)[nH]c2ccccc12 | 14.9% |
| CC(C)CN(C(=O)Cn1nnc(-c2ccc(F)cc2)n1)C1CCS(=O)(=O)C1 (configuration not stated) | 2.71% |
| CCOC(=O)c1c(-c2cccc([N+](=O)[O-])c2)csc1N | 39.4% |
| CCOC(=O)c1cc(-c2cccc([N+](=O)[O-])c2)n[nH]1 | -6.3% |
| COc1cccc(C(=O)Nc2ccc(-n3nncc3C(C)(C)C)cc2)c1 | 9.74% |
| COc1cccc(-n2nnnc2SCC(=O)NC2CCCC2)c1 | 7.16% |
| COc1cccc(Oc2nnnn2-c2ccccc2)c1 | 6.02% |
| C=C(C(=O)Oc1ccccc1C(C)(C)C)c1ccccc1 | 36.4% |
| COC(=O)c1ccc2c(=O)n(CCCCCC(=O)O)c(=O)[nH]c2c1 | -11.8% |
| CC(NC(=O)c1ccc(F)cc1F)C1CC2CCC1C2 (configuration not stated) | 77.7% |
| CC(NC(=O)c1cccc(S(=O)(=O)N(C)C)c1)C1CC2CCC1C2 (configuration not stated) | -2.47% |
| CC(NC(=O)COC(=O)c1ccccc1F)C1CC2CCC1C2 (configuration not stated) | 71% |
| CC(NC(=O)CCC(=O)c1ccc(F)cc1)C1CC2CCC1C2 (configuration not stated) | 11.8% |
| O=C(C1CCCN(S(=O)(=O)c2cccc3nsnc23)C1)N1CCN(c2ccccn2)CC1 (configuration not stated) | 16.4% |
| CCCCN(C(=O)NCCCCCCNC(=O)N(CCCC)C1CCS(=O)(=O)C1)C1CCS(=O)(=O)C1 (configuration not stated) | -10.6% |
| COc1ccc(CC(=O)OCc2nnc(-c3ccccc3)o2)cc1 | 66.7% |
| COc1cccc(C(Nc2ccccn2)c2oc(CO)cc(=O)c2O)c1 (configuration not stated) | 8.94% |
| O=C(COc1ccc(CO)cc1)Nc1ccc(F)cc1 | -2.12% |

| SMILES | inhibition |
| --- | --- |
| CC(=O)Nc1ccc(/C=N/OCC(=O)Nc2ccc(C)cc2)cc1 | 31.8% |
| CC(=O)c1cccc(NC(=O)COc2ccccc2)c1 | 54.2% |
| CC(C)CNC(=O)c1cccc(NC(=O)COc2cccc([N+](=O)[O-])c2)c1 | 16.2% |
| CCOC(=O)c1cccc(NC(=O)COc2ccc([N+](=O)[O-])cc2)c1 | 73.8% |
| O=C(COc1ccccc1)Nc1cccc(-c2nnc(-c3ccccc3)o2)c1 | 15.8% |
| CNC(=O)CO/N=C/c1ccc(N(C)C)cc1 | 3.3% |
| CC(=O)Nc1cccc(OCC(=O)Nc2ccc(F)cc2)c1 | -6.82% |
| Cn1c(N)c(C(=O)COC(=O)Cc2ccc(Br)cc2)c(=O)n(C)c1=O | 3.86% |
| O=C(Cc1ccc(F)cc1)N1CCC(CC2CC(c3cccc(Br)c3)=NO2)(C(=O)NCC2CCCCC2)CC1 (configuration not stated) | 37% |
| COc1ccc(-n2c(C)c(C)c3c(NCCCO)ncnc32)cc1 | -0.92% |
| COc1ccc(-n2c(CN3CCN(C)CC3)nc3ccc([N+](=O)[O-])cc3c2=O)c(OC)c1 | 1.89% |
| COc1ccc(C(=O)CC(=O)C(=O)Nc2c(C)cccc2C)cc1 | 78.4% |
| O=C(C1CCN(S(=O)(=O)c2ccc(Br)cc2)CC1)N1CCOCC1 | -10.1% |
| COC(=O)c1ccc(C)c(NC(=O)Cc2ccc([N+](=O)[O-])cc2)c1 | 21.2% |
| COc1ccc(S(=O)(=O)N2CCC(C(=O)NCCOc3ccccc3F)CC2)cc1OC | 24.4% |
| COc1ccc(/C=N/OCC(=O)Nc2ccc3c(c2)OCO3)c(OC)c1 | 59.9% |
| CC(=O)Nc1cccc(OCC(=O)Nc2ccccc2)c1 | -8.67% |
| CCC(=O)c1ccc(OCC(=O)Nc2ccc3c(c2)OCCO3)cc1 | 69.5% |
| COC(=O)N/N=C/c1cccc(OCCSc2ccc(Cl)cc2)c1 | 74.7% |
| CC(=O)Oc1ccc(/C=N/NC(=O)CCSc2ccccc2)cc1 | 9.49% |
| COC(=O)COc1cccc(NC(=O)C(c2ccccc2)c2ccccc2)c1 | 3.23% |
| Cc1cc(NC(=O)CO/N=C/c2ccc3c(c2)OCO3)ccc1Br | -0.49% |
| O=C(COc1ccccc1F)Nc1ccc2c(c1)OCCO2 | 52.5% |

| SMILES | inhibition |
| --- | --- |
| COc1cc(OC)cc(C(=O)OCc2cc3ccccc3[nH]c2=O)c1 | -16% |
| COc1ccc(NC(=O)/C(=C/c2cccs2)NC(=O)c2ccco2)cc1 | -0.67% |
| Nc1cc(N)nc(SCC(=O)Nc2ccc3c(c2)OCO3)n1 | 2.02% |
| CS(=O)(=O)Oc1ccc(/C=N/NC(=O)c2ccncc2)cc1 | 60.2% |
| O=c1cc(-c2ccccc2)nc2nc(SCc3ccccc3)[nH]n12 | 60.3% |
| O=C(CCn1c(=S)oc2ccccc21)Nc1ccccc1Br | -5.39% |
| O=C(O)c1ccc2c(c1)C(=O)N(NC(=O)c1ccccc1)C2=O | -12.7% |
| COC(=O)c1ccc(NC(=O)COc2ccc3c(c2)OCO3)cc1 | 79.3% |
| CCc1ccccc1NC(=O)COc1ccc2c(c1)OCO2 | 65.4% |
| CC1=C(C(=O)Nc2ccccc2C(F)(F)F)C(c2sccc2C)NC(=S)N1 (configuration not stated) | -0.9% |
| COc1ccc(Oc2c(O)c3ccccc3n(C)c2=O)cc1 | 9.82% |
| Cn1c(=O)c(-c2ccccc2)c(O)c2ccccc21 | 23.1% |
| CCCCn1c(=O)c(C(=O)Nc2ccccc2)c(O)c2ccccc21 | -12.7% |
| CC(C)NC(=O)c1c(O)c2cccc3c2n(c1=O)CCC3 | 11.9% |
| CCCCCCn1c(=O)c(C(=O)Nc2cccc(C)n2)c(O)c2ccccc21 | -13.9% |
| CCCCCn1c(=O)c(C(=O)Nc2ccccc2Cl)c(O)c2ccccc21 | -6.13% |
| CCCCCn1c(=O)c(-c2nc3ccccc3[nH]2)c(O)c2ccccc21 | 1.53% |
| CNC(=O)c1c(O)c2cccc3c2n(c1=O)CCC3 | 45.4% |
| CCCCn1c(=O)c(C(=O)Nc2ccccc2C)c(O)c2ccccc21 | -11.7% |
| CCCCCn1c(=O)c(C(=O)Nc2ccccc2)c(O)c2ccccc21 | 16.7% |
| CC1C/C(=N\NC(=O)c2ccc(NS(=O)(=O)c3ccc(Br)cc3)cc2)CC(C)(C)C1 (configuration not stated) | -12.6% |
| Cc1nc(CCNC(=O)COc2ccccc2)cs1 | -16% |
| CCCC(=O)n1nc(-c2ccc(Cl)cc2)nc1SC | 64.9% |

| SMILES | inhibition |
| --- | --- |
| O=C(CSc1nnc(Nc2ccccc2)s1)Nc1ccc(S(=O)(=O)N2CCOCC2)cc1 | 6.81% |
| Cc1cccc(N2CCN(C(=O)c3cc(=O)[nH]c4ccccc34)CC2)c1C | 24.4% |
| CCCC(C)C1c2c(c(C)c(C)oc2=O)Oc2c(C)c(C)oc(=O)c21 (configuration not stated) | 25.8% |
| O=C1c2ccccc2C(=O)N1OS(=O)(=O)c1ccccc1 | 19% |
| Cc1nn(C)cc1/C=N\NC(=O)c1ccc2c(c1)c(C)c(C)n2Cc1ccccc1 | -7.16% |
| CCOc1ccccc1NC(=O)NCc1ccccc1F | 13.2% |
| COc1ccc(/C=N/NC(=O)c2cccc(NC(=O)c3ccccc3)c2)c(C(=O)O)c1OC | 31.1% |
| Cc1c(CCC(=O)N[C@@H](C)C(=O)O)c(=O)oc2cc3occ(-c4ccccc4)c3cc12 | 0.57% |
| NS(=O)(=O)c1cc(C(=O)NCCc2ccccn2)ccc1Cl | 7.03% |
| Cc1ccc(/C=N/NC(=O)c2ccc(C(=O)N/N=C/c3ccc(C)s3)o2)s1 | -14.7% |
| Cc1ccsc1/C=N/NC(=O)c1ccc([N+](=O)[O-])cc1 | -7.45% |
| Cc1ccsc1/C=N/NC(=O)c1cccnc1 | -17.1% |
| Cn1cccc1/C=N/NC(=O)c1cccnc1 | 6.3% |
| O=C(N/N=C/c1cccn1-c1ccccc1)c1ccncc1 | 52.4% |
| Cc1ccc(-n2c(C)cc(/C=N/NC(=O)c3ccncc3)c2C)c(C)c1 | 73.9% |
| Cc1ccc(/C=N/NC(=O)c2ccccn2)s1 | 59.8% |
| Cc1cccc(C)c1-n1c(C)cc(/C=N/NC(=O)c2ccncc2)c1C | 78% |
| Nn1c(SCC(=O)NC2CCCCC2)nnc1-c1ccccc1F | 9.14% |
| COC(=O)Nc1ccc(S(=O)(=O)N2CCCC(C(=O)Nc3cccc4c3OCCO4)C2)cc1 (configuration not stated) | 17.4% |
| Cc1ccc(C(=O)N/C(=C/c2ccc(Cl)cc2)C(=O)Nc2cccc(C(=O)O)c2)cc1 | 17% |
| Cc1cc(NC(=O)CCC(=O)N(CC(=O)NCC2CCCO2)c2ccc(C)c(C)c2)no1 (configuration not stated) | -4.55% |
| COc1nc(NCCO)nc(Nc2ccc([N+](=O)[O-])cc2)n1 | -18% |
| CSc1ccc(CCNC(=O)C2CCCN(c3nn4c(=O)cc(C)nc4s3)C2)cc1 (configuration not stated) | 5.95% |

| SMILES | inhibition |
| --- | --- |
| CC1(C(O)(C#CCN2CCCCC2)c2ccccc2)CCCC1 (configuration not stated) | 3.27% |
| Clc1ccc(Cl)c(-c2nc(-c3ccncc3)no2)c1 | -30.7% |
| CCc1ccc(OCC(=O)N2CCN(c3ccccc3F)CC2)cc1 | 52.6% |
| COC(=O)c1ccccc1NC(=O)COC(=O)c1cccnc1 | 2.43% |
| Cc1cccc(CN2CCSCC2)c1 | 21.4% |
| Cc1ccc(NC(=O)CNC(=O)c2ccc(C)s2)nc1 | -9.04% |
| Cc1ccc(/C=N/NC(=O)c2cccnc2)o1 | 7.34% |
| O=C(N/N=C\c1cc(Br)cs1)c1ccncc1 | 71.3% |
| O=C(N/N=C\c1ccncc1)c1ccc(Br)s1 | 15.2% |
| O=C(N/N=C/c1cc(Br)cc(Br)c1O)c1ccncc1 | 57.1% |
| O=C(N/N=C/c1cc(Br)c(Br)o1)c1cccnc1 | 40.9% |
| O=C(N/N=C/c1ccc(Br)s1)c1cccs1 | 79.8% |
| Cc1ccc(/C=N/NC(=O)c2ccc(-c3ccccc3)cc2)o1 | 4.22% |
| Cc1ccc(/C=N/NC(=O)c2cccnc2)s1 | 75.2% |
| COc1cc(NS(=O)(=O)c2ccc(NC(=S)NC(=O)c3ccc(F)cc3)cc2)nc(OC)n1 | 42.3% |
| CCn1c(CN2CCOCC2)nnc1SCC(=O)Nc1cccc(C)c1 | -3.97% |
| O=C(NCCC(=O)N1CCC2(CC1)NCCc1[nH]cnc12)c1ccc(Br)cc1 | 10.4% |
| Cn1ncc2c(Nc3ccc(Br)cc3)nc(Nc3ccc(Br)cc3)nc21 | 9.77% |
| O=C(N/N=C/c1cn(-c2ccccc2)nc1-c1cccs1)c1ccncc1 | 48.3% |
| O=C(N/N=C/c1cn(-c2ccccc2)nc1-c1cc2ccccc2o1)c1ccncc1 | 42.8% |
